About 20 (1%) of roughly 2,000 compounds were called active. How the calls were made is not given here. What follows is part of a selection rich in actives, with near analogues and random picks from the rest. Residues, ends and D or L forms follow the SMILES beside them. *: point of attachment. Boc = CC(C)(C)OC(=O)*
Each molecule was assayed against Cystic fibrosis transmembrane conductance regulator (Homo sapiens) (UniProt P13569) (assay: F508del-CFTR plasma membrane relocalization enhancers – imaging, HeLa, high-content microscopy, immunofluorescence, primary screen (AID 1224864;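 further: HeLa cells stably expressing F508del-CFTR stained with 3G11 antibody against NBD1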;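 on plasma membrane CFTR intensity: mean immunofluorescence in a thin cell-margin band taken as plasma membrane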)). Conditions: PM immunofluorescence imaging, 24 h, at 10 µM, stronger effect = higher value, relative to vehicle wells set at 100; total CFTR intensity: measured here: total cellular F508del-CFTR signal.
Chain of Cystic fibrosis transmembrane conductance regulator (Homo sapiens) (P13569 whole entry, looked up, stated change not applied): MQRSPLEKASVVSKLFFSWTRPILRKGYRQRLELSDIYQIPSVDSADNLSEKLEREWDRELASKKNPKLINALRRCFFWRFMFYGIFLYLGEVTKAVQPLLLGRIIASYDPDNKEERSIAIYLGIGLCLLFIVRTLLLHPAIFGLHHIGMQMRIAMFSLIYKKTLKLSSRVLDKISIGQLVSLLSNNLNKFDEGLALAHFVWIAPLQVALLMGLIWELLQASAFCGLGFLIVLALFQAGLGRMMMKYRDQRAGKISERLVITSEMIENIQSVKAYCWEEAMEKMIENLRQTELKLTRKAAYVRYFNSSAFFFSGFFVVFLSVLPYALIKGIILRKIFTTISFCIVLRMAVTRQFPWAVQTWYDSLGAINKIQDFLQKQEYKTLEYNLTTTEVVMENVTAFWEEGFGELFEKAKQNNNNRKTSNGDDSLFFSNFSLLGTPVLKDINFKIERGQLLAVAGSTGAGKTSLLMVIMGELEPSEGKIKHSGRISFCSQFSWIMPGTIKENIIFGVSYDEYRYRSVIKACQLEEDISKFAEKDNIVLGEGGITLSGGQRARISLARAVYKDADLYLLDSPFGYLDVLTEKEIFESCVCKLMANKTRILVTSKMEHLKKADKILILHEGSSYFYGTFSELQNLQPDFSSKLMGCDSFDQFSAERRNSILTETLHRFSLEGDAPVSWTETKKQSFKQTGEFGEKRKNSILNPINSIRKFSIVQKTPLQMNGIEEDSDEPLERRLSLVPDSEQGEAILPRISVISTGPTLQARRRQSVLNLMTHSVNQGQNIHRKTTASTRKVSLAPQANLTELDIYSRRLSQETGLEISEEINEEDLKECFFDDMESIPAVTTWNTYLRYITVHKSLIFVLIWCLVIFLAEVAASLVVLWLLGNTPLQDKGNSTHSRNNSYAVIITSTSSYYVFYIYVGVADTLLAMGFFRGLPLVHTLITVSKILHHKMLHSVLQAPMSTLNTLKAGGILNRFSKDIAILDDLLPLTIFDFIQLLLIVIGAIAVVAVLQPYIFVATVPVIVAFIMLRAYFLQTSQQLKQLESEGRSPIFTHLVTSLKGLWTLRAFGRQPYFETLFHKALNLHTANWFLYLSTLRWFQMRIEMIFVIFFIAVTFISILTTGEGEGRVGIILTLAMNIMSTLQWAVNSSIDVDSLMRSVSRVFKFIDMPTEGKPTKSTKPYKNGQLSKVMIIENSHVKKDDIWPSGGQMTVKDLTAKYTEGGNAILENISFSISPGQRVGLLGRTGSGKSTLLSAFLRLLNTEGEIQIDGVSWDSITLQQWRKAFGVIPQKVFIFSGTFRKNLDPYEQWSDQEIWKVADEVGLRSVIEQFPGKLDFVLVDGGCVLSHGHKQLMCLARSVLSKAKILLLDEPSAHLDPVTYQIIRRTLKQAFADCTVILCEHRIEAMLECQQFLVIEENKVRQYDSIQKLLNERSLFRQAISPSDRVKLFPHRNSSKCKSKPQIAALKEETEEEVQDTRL

SMILES | plasma membrane CFTR intensity | total CFTR intensity [%]
CC(=O)SC1CC2=CC(=O)CCC2(C)C2CCC3(C)C(CCC34CCC(=O)O4)C12 (stereo unspecified) | 177% (active) | 233
COc1ccc2[nH]c3c(c2c1)CCNC3C1CC=C(C)CC1 (stereo unspecified) | 99% (inactive) | 117
CCOC(=O)Cn1c(C)cc(=O)c2ccccc21 | 114% (inactive) | 113
CCNC(=O)c1sc2cc(C)ccc2c1Cl | 92% (inactive) | 95
Cc1ccc2c(c1)c1c(n2C)C(=O)CCC1 | 76% (inactive) | 75
O=C(O)[C@H](Cc1ccccc1)NC(=O)N1CCC(Cc2ccccc2)CC1 | 89% (inactive) | 83
CCOC(=O)Cc1c(C)nc(N)[nH]c1=O | 82% (inactive) | 81
CC(=O)[C@H]1CC[C@H]2[C@@H]3CCC4=CC(=O)CC[C@]4(C)[C@H]3CC[C@]12C | 81% (inactive) | 85
O=c1c2[nH]c3ccccc3c2ncn1CCC1=CCCCC1 | 87% (inactive) | 88
Cc1ccc(/C=N/NC(=O)C2(C)CC2(Br)Br)cc1 (stereo unspecified) | 82% (inactive) | 80
CCC(C(=O)OCCN(CC)CC)c1ccccc1 (stereo unspecified) | 95% (inactive) | 100
O=C(OCC1CCCN2CCCCC12)c1ccc2c(c1)OCO2 (stereo unspecified) | 85% (inactive) | 81
COc1ccc2[nH]cc(CCNC(=O)C3CCCNC3=O)c2c1 (stereo unspecified) | 87% (inactive) | 85
CC(=O)OCC(=O)[C@@]1(O)CC[C@H]2[C@@H]3CCC4=CC(=O)C=C[C@]4(C)[C@H]3[C@@H](O)C[C@@]21C | 89% (inactive) | 94
CC(COc1ccccc1)NC(C)C(O)c1ccc(O)cc1 (stereo unspecified) | 104% (active) | 121
COc1cc2ccc(=O)oc2c(O)c1OCC=C(C)C | 86% (inactive) | 92
CC1(C)CC(c2csc(N)n2)CCO1 (stereo unspecified) | 90% (inactive) | 92
Cc1ccc(N2CCN(C(=S)c3ccc(-c4cccc([N+](=O)[O-])c4)o3)CC2)cc1 | 81% (inactive) | 80
CCOC(=O)C1C(=O)OC2(CCOC(C)(C)C2)C1C(=O)OCC (stereo unspecified) | 90% (inactive) | 87
COc1ccc(CNC(=O)c2cc3c(=O)n4ccccc4nc3n(Cc3cccnc3)c2=N)cc1 | 556% (inactive) | 561
Cn1nc(-c2ccc(Cl)cc2)nc2c(=O)n(C)c(=O)nc1-2 | 84% (inactive) | 86
Cc1cccc2c(C(=O)O)cc(-c3cccnc3)nc12 | 94% (inactive) | 93

SMILES | plasma membrane CFTR intensity | total CFTR intensity [%]
CC(C)(C)OC(=O)N1CCCC1C(=O)NC(Cc1ccccc1)C(=O)O (stereo not drawn) (Boc-Pro-Phe-OH; configuration not given here) | 96% (inactive) | 102
O=C(NNC(=O)c1cccs1)c1ccco1 | 93% (inactive) | 90
CCOC(=O)c1oc2cc(OCC(N)=O)ccc2c(=O)c1-c1ccc(OC)c(OC)c1 | 82% (inactive) | 82
COC(=O)C1[C@H]2C(=O)N(Cc3cccs3)C[C@]23C=C[C@H]1O3 (stereo partly specified) | 92% (inactive) | 95
COc1ccc(NC(=O)N2CCCCC2c2cccnc2)cc1 (stereo unspecified) | 84% (inactive) | 84
O=C(/C=C/c1ccco1)NCc1ccc2c(c1)OCO2 | 79% (inactive) | 77
O=C1C(=O)c2ccccc2C(O)=C1c1ccccc1F | 70% (inactive) | 75
Cc1ccc2c(c1)C(C)(C)[C@]1(C)NC(=O)CCN21 | 94% (inactive) | 97
CCc1cc(=O)oc2cc(C)c(CN3CCCC(C)C3)c(O)c12 (stereo unspecified) | 88% (inactive) | 88
CCOC(=O)C1(CCCc2ccccc2)CCN(C2CCN(C(C)=O)CC2)CC1 | 94% (inactive) | 101
CN(C)c1ccc(CNCCC(Cc2ccccc2)c2ccco2)cc1 (stereo unspecified) | 50% (inactive) | 41
CS(=O)(=O)Oc1ccc2c(c1)O/C(=C\C=C\c1ccccc1)C2=O | 92% (inactive) | 97
CCCCC/C=C\C[C@H](O)/C=C/c1cccc(C[C@H](O)CCCCO)n1 | 107% (active) | 126
CC(=O)c1c[nH]c2ccc(C)cc2c1=O | 83% (inactive) | 84
COc1ccc2c(c1OC)C(=O)OC2C1c2c(cc3c(c2OC)OCO3)CCN1C (stereo unspecified) | 138% (active) | 128
O[C@@H](CNC[C@H](O)c1ccccc1)c1ccccc1 | 90% (inactive) | 84
Fc1ccc(NC(=S)Nc2ccccc2Cl)cc1 | 92% (inactive) | 93
COc1ccccc1Oc1c(C)oc2c(CN3CCN(CCO)CC3)c(O)ccc2c1=O | 90% (inactive) | 89
CCOc1ccccc1OCCOc1ccc(F)cc1 | 86% (inactive) | 86
C/C(CCc1oc2ccc(Cl)cc2c1-c1ccc(C)o1)=N\O | 91% (inactive) | 97
C[C@H]1O[C@H]1P(=O)(O)O | 103% (inactive) | 108

From PubChem BioAssay AID1224864 (Chung Lab, Department of Pediatrics, Emory University, 2016)
